What all share (test): DAPPL (digital affinity profiling via proximity ligation, sequencing); 10 mM Tris-HCl pH 7.5, 50 mM NaCl, 1 mM DTT, 4% glycerol, room temperature, 30 min; GST-TFs on glutathione beads, 16-mer random dsDNA library, 0.1% formaldehyde crosslink after washing; high values mean tight binding
Holding throughout (conditions): protein: recombinant; tags: N-terminal GST; dsDNA, one strand shown

One assay has as its target T1, ERF (Homo sapiens, UniProt P50548 1-548).
T1 sequence: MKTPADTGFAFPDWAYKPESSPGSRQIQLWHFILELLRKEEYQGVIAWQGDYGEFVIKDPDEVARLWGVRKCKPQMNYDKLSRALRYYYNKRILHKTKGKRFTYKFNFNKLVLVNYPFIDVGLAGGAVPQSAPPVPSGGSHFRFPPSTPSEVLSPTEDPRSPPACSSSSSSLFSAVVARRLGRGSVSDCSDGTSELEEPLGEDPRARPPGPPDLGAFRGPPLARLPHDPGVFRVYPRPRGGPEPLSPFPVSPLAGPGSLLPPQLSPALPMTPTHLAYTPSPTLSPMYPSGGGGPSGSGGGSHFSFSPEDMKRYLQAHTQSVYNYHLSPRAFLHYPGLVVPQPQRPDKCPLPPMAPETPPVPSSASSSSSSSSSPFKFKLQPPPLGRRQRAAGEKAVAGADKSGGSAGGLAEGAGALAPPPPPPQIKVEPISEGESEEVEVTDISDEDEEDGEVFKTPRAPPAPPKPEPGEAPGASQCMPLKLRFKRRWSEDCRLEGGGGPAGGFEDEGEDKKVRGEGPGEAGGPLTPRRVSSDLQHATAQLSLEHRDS
Put shortly:
(§1)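 GST fusions of human transcription factors were expressed in yeast and captured with glutathione beads. Once given DNA barcodes and pooled alongside a tag-only sample, they were incubated for 30 min at room temperature with 200 nmole of a random double-stranded 16-mer DNA library in Tris/NaCl/DTT/glycerol buffer, then washed, crosslinked (0.1% formaldehyde), proximity-ligated, PCR-amplified and sequenced on an Illumina NextSeq500. The binding signal of each hexamer is its read frequency for a factor divided by its frequency for the tag-only sample.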

For a further assay, the target named is T2, ETV3L (Homo sapiens, UniProt Q6ZN32 1-361).
T2 sequence: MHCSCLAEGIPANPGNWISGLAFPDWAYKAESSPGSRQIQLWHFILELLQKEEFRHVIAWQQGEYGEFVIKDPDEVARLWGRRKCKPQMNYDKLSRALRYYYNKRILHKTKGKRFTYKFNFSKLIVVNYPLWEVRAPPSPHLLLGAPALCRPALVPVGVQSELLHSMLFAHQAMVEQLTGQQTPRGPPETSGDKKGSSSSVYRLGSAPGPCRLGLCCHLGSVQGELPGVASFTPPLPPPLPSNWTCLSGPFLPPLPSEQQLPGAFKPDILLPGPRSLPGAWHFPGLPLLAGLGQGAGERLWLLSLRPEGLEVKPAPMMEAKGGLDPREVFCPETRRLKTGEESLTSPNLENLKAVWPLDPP
Summed up: as §1

In another assay the target is T3, ETS2 (Homo sapiens, UniProt P15036 1-469).
T3 sequence: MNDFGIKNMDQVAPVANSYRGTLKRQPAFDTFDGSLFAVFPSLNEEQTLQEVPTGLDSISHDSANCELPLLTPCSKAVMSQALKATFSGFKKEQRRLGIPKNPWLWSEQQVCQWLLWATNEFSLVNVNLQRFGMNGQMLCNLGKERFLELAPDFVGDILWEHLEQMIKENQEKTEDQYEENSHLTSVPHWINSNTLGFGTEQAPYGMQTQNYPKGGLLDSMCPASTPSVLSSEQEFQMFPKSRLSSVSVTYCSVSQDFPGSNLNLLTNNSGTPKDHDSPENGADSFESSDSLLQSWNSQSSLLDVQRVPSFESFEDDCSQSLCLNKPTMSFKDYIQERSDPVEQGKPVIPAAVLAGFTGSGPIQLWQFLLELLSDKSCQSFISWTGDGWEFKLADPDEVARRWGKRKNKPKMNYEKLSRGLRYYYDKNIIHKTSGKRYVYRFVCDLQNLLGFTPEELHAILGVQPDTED
Put shortly:
as §1

For a further assay, the target named is T4, SPDEF (Homo sapiens, UniProt O95238 1-335).
T4 sequence: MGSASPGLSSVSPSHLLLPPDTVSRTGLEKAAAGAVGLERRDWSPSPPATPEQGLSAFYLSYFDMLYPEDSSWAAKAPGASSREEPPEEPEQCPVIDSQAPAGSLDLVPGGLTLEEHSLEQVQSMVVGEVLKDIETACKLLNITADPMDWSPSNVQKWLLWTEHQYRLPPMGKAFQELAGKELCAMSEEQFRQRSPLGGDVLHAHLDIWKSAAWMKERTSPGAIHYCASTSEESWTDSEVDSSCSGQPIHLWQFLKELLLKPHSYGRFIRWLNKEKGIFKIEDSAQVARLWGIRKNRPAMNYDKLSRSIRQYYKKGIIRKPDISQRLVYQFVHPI
Put shortly: as §1

The next assay deals with T5, ETV7 (Homo sapiens, UniProt Q9Y603 1-341).
T5 sequence: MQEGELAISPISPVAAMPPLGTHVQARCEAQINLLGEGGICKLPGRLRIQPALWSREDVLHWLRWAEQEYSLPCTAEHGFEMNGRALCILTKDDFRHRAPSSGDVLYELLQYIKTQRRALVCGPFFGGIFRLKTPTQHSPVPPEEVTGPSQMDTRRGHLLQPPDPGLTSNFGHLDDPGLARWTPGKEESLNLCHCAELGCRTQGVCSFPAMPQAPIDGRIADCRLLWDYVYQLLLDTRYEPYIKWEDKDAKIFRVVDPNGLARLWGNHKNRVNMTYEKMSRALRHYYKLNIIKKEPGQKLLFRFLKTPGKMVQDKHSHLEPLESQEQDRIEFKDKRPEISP
Put shortly: as §1

The target in a further assay is T6, ELF5 (Homo sapiens, UniProt Q9UKW6-2 1-255).
T6 sequence: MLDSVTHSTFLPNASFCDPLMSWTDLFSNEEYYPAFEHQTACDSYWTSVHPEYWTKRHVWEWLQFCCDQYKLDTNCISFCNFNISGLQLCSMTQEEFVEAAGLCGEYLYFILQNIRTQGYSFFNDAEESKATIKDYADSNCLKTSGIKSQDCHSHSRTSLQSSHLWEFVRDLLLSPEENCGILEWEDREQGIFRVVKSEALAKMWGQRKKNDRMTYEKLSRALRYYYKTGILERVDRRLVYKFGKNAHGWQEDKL
Summed up: as §1

The target of another assay is T7, ETV3 (Homo sapiens, UniProt P41162-2 1-143).
T7 sequence: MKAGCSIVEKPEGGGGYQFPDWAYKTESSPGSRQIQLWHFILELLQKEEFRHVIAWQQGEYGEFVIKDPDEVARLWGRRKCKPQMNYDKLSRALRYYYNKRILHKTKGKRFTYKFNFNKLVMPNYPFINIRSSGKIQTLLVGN
Summed up: as §1

A further assay addresses ETV6 (Homo sapiens, UniProt P41212 1-452). Summed up:
as §1

Sequence of ETV6 (P41212 whole entry): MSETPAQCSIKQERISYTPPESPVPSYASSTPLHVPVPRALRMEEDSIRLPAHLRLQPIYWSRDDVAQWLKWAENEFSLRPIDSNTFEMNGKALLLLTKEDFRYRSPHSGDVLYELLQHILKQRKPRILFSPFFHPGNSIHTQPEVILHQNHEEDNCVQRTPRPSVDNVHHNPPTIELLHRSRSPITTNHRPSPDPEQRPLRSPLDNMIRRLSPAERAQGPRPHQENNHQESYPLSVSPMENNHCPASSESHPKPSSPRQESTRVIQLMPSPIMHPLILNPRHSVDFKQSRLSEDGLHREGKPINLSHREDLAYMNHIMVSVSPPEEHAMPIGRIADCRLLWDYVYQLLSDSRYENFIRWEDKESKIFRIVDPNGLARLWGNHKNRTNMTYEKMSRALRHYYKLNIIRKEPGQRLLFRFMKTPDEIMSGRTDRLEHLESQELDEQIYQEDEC

For the sequence TACCCA, the binding signal in the assay with ERF was 1.18 fold enrichment (6-mer frequency, TF over GST control); in the assay with ETV3L it was 1.06 fold enrichment (6-mer frequency, TF over GST control); with ETS2, 1.17 fold enrichment (6-mer frequency, TF over GST control); with SPDEF, 1.09 fold enrichment (6-mer frequency, TF over GST control); in the assay with ETV7, 1.07 fold enrichment (6-mer frequency, TF over GST control); with ELF5 it was 1.09 fold enrichment (6-mer frequency, TF over GST control). The binding signal with ETV3 is 1.06 fold enrichment (6-mer frequency, TF over GST control); in the assay with ETV6, 1 fold enrichment (6-mer frequency, TF over GST control).
Turning to TACTTA, the binding signal with ERF is 1.29 fold enrichment (6-mer frequency, TF over GST control); with ETV3L, 1.2 fold enrichment (6-mer frequency, TF over GST control); in the assay with ETS2, 1.25 fold enrichment (6-mer frequency, TF over GST control); with SPDEF it was 1.14 fold enrichment (6-mer frequency, TF over GST control); with ETV7, 1.21 fold enrichment (6-mer frequency, TF over GST control); in the assay with ELF5, 1.14 fold enrichment (6-mer frequency, TF over GST control). The binding signal was 1.17 fold enrichment (6-mer frequency, TF over GST control) with ETV3 and 1.28 fold enrichment (6-mer frequency, TF over GST control) with ETV6.
For TGTCAT, the binding signal was 1.38 fold enrichment (6-mer frequency, TF over GST control) with ERF; 1.19 fold enrichment (6-mer frequency, TF over GST control) with ETV3L; 1.12 fold enrichment (6-mer frequency, TF over GST control) with ETS2; 1.17 fold enrichment (6-mer frequency, TF over GST control) with SPDEF; 1.1 fold enrichment (6-mer frequency, TF over GST control) with ETV7; 1.09 fold enrichment (6-mer frequency, TF over GST control) in the assay with ELF5. Further, the binding signal with ETV3 is 1.12 fold enrichment (6-mer frequency, TF over GST control); with ETV6 it was 1.11 fold enrichment (6-mer frequency, TF over GST control).
On to TTCTTG, for which the binding signal in the assay with ERF was 1.56 fold enrichment (6-mer frequency, TF over GST control); in the assay with ETV3L, 1.56 fold enrichment (6-mer frequency, TF over GST control); with ETS2, 1.39 fold enrichment (6-mer frequency, TF over GST control); with SPDEF, 1.28 fold enrichment (6-mer frequency, TF over GST control); with ETV7, 1.48 fold enrichment (6-mer frequency, TF over GST control); in the assay with ELF5, 1.39 fold enrichment (6-mer frequency, TF over GST control). The binding signal in the assay with ETV3 is 1.47 fold enrichment (6-mer frequency, TF over GST control); with ETV6, 1.38 fold enrichment (6-mer frequency, TF over GST control).
With AAGTCA, the binding signal in the assay with ERF was 1.2 fold enrichment (6-mer frequency, TF over GST control); in the assay with ETV3L it was 1.19 fold enrichment (6-mer frequency, TF over GST control); in the assay with ETS2 it was 1.21 fold enrichment (6-mer frequency, TF over GST control); with SPDEF it was 1.18 fold enrichment (6-mer frequency, TF over GST control); with ETV7 it was 1.24 fold enrichment (6-mer frequency, TF over GST control); with ELF5, 1.21 fold enrichment (6-mer frequency, TF over GST control). For the same sequence, the binding signal was 1.15 fold enrichment (6-mer frequency, TF over GST control) in the assay with ETV3 and 1.26 fold enrichment (6-mer frequency, TF over GST control) in the assay with ETV6.
As for ATTTTC, the binding signal is 1.38 fold enrichment (6-mer frequency, TF over GST control) with ERF; 1.42 fold enrichment (6-mer frequency, TF over GST control) with ETV3L; 1.43 fold enrichment (6-mer frequency, TF over GST control) with ETS2; 1.34 fold enrichment (6-mer frequency, TF over GST control) in the assay with SPDEF; 1.39 fold enrichment (6-mer frequency, TF over GST control) with ETV7; 1.61 fold enrichment (6-mer frequency, TF over GST control) in the assay with ELF5. Further, the binding signal was 1.42 fold enrichment (6-mer frequency, TF over GST control) in the assay with ETV3 and 1.43 fold enrichment (6-mer frequency, TF over GST control) in the assay with ETV6.
For ATATAT, the binding signal was 1.51 fold enrichment (6-mer frequency, TF over GST control) with ERF; 1.41 fold enrichment (6-mer frequency, TF over GST control) with ETV3L; 1.39 fold enrichment (6-mer frequency, TF over GST control) in the assay with ETS2; 1.43 fold enrichment (6-mer frequency, TF over GST control) in the assay with SPDEF; 1.29 fold enrichment (6-mer frequency, TF over GST control) in the assay with ETV7; 1.42 fold enrichment (6-mer frequency, TF over GST control) in the assay with ELF5. Moreover, the binding signal in the assay with ETV3 is 1.41 fold enrichment (6-mer frequency, TF over GST control); with ETV6 it was 1.44 fold enrichment (6-mer frequency, TF over GST control).
Take CCGACA: the binding signal with ERF was 1.22 fold enrichment (6-mer frequency, TF over GST control); with ETV3L it was 1.24 fold enrichment (6-mer frequency, TF over GST control); with ETS2, 1.26 fold enrichment (6-mer frequency, TF over GST control); with SPDEF, 1.27 fold enrichment (6-mer frequency, TF over GST control); in the assay with ETV7, 1.13 fold enrichment (6-mer frequency, TF over GST control); with ELF5, 1.25 fold enrichment (6-mer frequency, TF over GST control). Besides, the binding signal is 1.24 fold enrichment (6-mer frequency, TF over GST control) with ETV3 and 1.23 fold enrichment (6-mer frequency, TF over GST control) in the assay with ETV6.
In the case of AAACGG, the binding signal with ERF is 1.17 fold enrichment (6-mer frequency, TF over GST control); with ETV3L, 1.23 fold enrichment (6-mer frequency, TF over GST control); with ETS2, 1.26 fold enrichment (6-mer frequency, TF over GST control); with SPDEF, 1.25 fold enrichment (6-mer frequency, TF over GST control); in the assay with ETV7, 1.16 fold enrichment (6-mer frequency, TF over GST control); with ELF5, 1.25 fold enrichment (6-mer frequency, TF over GST control). Also, the binding signal is 1.26 fold enrichment (6-mer frequency, TF over GST control) in the assay with ETV3 and 1.28 fold enrichment (6-mer frequency, TF over GST control) with ETV6.

(Values after PMC7862700, “An all-to-all approach to the identification of sequence-specific readers for epigenetic DNA modifications on cytosine”.)
